Compound activity as filed in PubChem.
HT1080 IDH1KD tx: HT-1080 IDH1 knockdown cell toxicity (counter line). 2% of 360,000 active. HT-1080 IDH1 knockdown viability, ATP luminescence, 48 h. Potency, µM (series often up to 46.1 µM), without a hit: at the top dose activity, negative = toxicity, actives largely listed as cytotoxic;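 note: 0% = DMSO wells and -100% = cell-free medium wells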
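CellTiter-Glo luminescence after 48 h compound exposure at 37 degrees C of IDH1-knockdown HT-1080 cells in 5% FBS RPMI. %Activity scaled between DMSO wells and cell-free media wells, with curves fitted and assigned curve classes.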
ATXN2 expr inh: ATXN2 expression inhibition | HEK-293 ATXN2-luciferase reporter, luminescence, 24 h | Potency, µM (top dose mostly 57 µM), for the others: at the top dose activity change, negative = inhibition, hits mostly inhibitors | 0.72% of 360,000 active | AID 1745845; note: % is set by controls: 0 for no effect and ±100 for the full control effect; nearly all actives have a fitted effect of over 55% in size
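ATXN2-luciferase reporter cells (luciferase flanked by upstream and downstream ATXN2 gene portions) were treated 24 h at 37 °C with compounds at up to 57 uM. SteadyGlo luminescence gave expression; GF-AFC fluorescence gave viability.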
S2 tox: reduces viability in counter-screen for ATXN expression inhibitors; S2 cells (HEK-293 line with an ATXN2-luciferase reporter) viability, CellTiter-Fluor protease fluorescence, 24 h; Potency, µM (series often up to 56.7 µM), actives largely listed as cytotoxic; 0.49% of 400,000 active; note: nearly all actives have a fitted effect of over 40% in size
TGFb SMAD3 inh: inhibitors of TGF-b signaling. Potency, µM (highest dose often 46.1 µM), for inactives: top-dose activity, negative = inhibition, hits mostly inhibitors. HepG2 CAGA-GFP TGF-b/SMAD3 reporter, GFP fluorescence, 18 h; TGF-beta stimulated, 500 pg/mL final. AID 588855. 1.2% of 410,000 active; note: % is set by controls: 0 for no effect and ±100 for the full control effect; nearly all actives have a fitted effect of over 65% in size
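Read-out: total well GFP (ex488/em500-530) summed from mean per-cell fluorescence. Cells: HEPG2 CAGA-GFP, 1% FBS DMEM, 18 h at 37 degrees C with 500 pg/mL final TGF-beta. Unstimulated wells served as the full-inhibition control; stimulated DMSO wells = 0%.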
HT1080NT lethal: kills 2HG-producing HT-1080-NT fibrosarcoma cells; HT-1080-NT fibrosarcoma viability, CellTiter-Glo ATP luminescence, 48 h; Potency, µM (titrated, usually from 46.1 µM), without a hit: at the top dose activity, negative = less viability, actives largely listed as cytotoxic; 1.6% of 360,000 active; AID 686970;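 note: NT is the 2HG producing partner of a matched IDH1 knockdown line; 0% = DMSO-treated cells and -100% = media-only wells without cells; nearly all actives have a fitted effect of over 55% in size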
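Luminescent CellTiter-Glo readout after 48 hours of compound exposure at 37 degrees C defined viability of HT-1080-NT cells. Activity was normalized to DMSO wells and cell-free media wells; concentration-response curves were fitted and assigned curve classes.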
HepG2 viability: kills HepG2 cells in TGF-b inhibitor counter-screen | HepG2 CAGA-GFP viability, ATP luminescence, 18 h | Potency, µM (highest dose often 46.1 µM), without a hit: at the highest dose activity change, negative = cytotoxicity, most hits filed as cytotoxic | 0.76% of 410,000 active | AID 588856
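HepG2 CAGA-GFP cells (1000/well, DMEM with 1% FBS) received compound, then TGF-beta at 500 pg/mL final, and were incubated 18 hours at 37 degrees C. Viability was read by CellTiter-Glo luminescence. Media-only wells were set as complete cell-killing and DMSO as no toxicity.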
An asterisk follows results filed as active; i = inactive; u = inconclusive; x = no result given. Hits are enriched below; roughly 3.9% of the tested compounds scored in any of these assays. Calls come from the whole dose curve; as a rule, active = well fitted curve in the direction sought with a large enough effect; inconclusive = small, poorly fitted or top-dose-only effect, or another doubt; inactive = no such curve, though single readings can be large; an effect the other way counts as inactive or inconclusive. Potency is the fitted concentration of half-maximal effect.

SMILES	HT1080 IDH1KD tx	ATXN2 expr inh	S2 tox	TGFb SMAD3 inh	HT1080NT lethal	HepG2 viability
CC(=O)c1cccc(Nc2cc(C)nc3ccc(C)cc23)c1	u	-18.8%	i	u	18.4µM*	-29.5%
Cc1ccc(/C=C2\SC(=S)N(CCC(=O)N3CCOCC3)C2=O)cc1	8.9%	36.4%	i	-1.3%	0.3%	-22.8%
COc1ccc(C(=O)N/N=C/c2ccc(OC(=O)c3ccccc3)cc2)cc1	6.3%	13.9%	i	-0.3%	-2.8%	-15.8%
Nc1ccc(Cc2ccc(C=O)cc2)cc1	x	x	x	-21.9%	x	0.9%
CSc1ccccc1C(=O)N1CCN(c2cccc(Cl)c2)CC1	23.1µM*	-27.4%	i	u	u	-47.2%
CN=C1SC(CC(=O)Nc2ccccc2F)C(=O)N1C (stereo not given)	0.4%	0.6%	i	-4.0%	-1.5%	0.2%
COc1cc(-c2nnc(SCCOc3ccc(Cl)cc3)o2)cc(OC)c1OC	x	0.6%	i	0.9%	x	8.5%
CNc1ccc(Br)cc(C(=O)/C=C/c2ccc(Cl)cc2Cl)c1=O	20.6µM*	u	u	u	u	-25.7%
CC(C)NC(=O)C1(C)Cc2c(-c3cccc(C(F)(F)F)c3)ccnc2O1 (stereo not given)	-0.5%	-11.7%	u	-28.5%	7.7%	-43.2%
Cc1[nH]cnc1-c1ccc(Cl)cc1	x	15.8%	i	x	x	x
N#CC1=C2SCN(Cc3ccccc3)CN2C(=O)CC1c1ccccc1F (stereo not given)	-1.2%	-6.1%	i	-2.9%	-3.1%	-6.6%
O=C(COC(=O)c1ccc([N+](=O)[O-])o1)Nc1cccc(S(=O)(=O)N2CCCCC2)c1	-0.9%	-25.9%	i	-8.1%	-3.0%	-18.2%
O=C(CCN1C(=O)S/C(=C\c2ccccc2)C1=O)N1CCCCC1	-0.9%	28.9%	i	1.0%	-0.3%	-11.2%
CS(=O)(=O)c1ccc(Nc2nc(C(N)Cc3ccc(F)cc3)cs2)cc1 (stereo not given)	-28.5%	-19.9%	i	u	-29.9%	-42.0%
COc1cc(/C=C(\C#N)c2nc3ccc(C)cc3[nH]2)c([N+](=O)[O-])cc1OC	u	-2.6%	i	25.8%	-19.4%	-12.9%
Cc1ccc(CNC(=O)c2nc(S(=O)(=O)Cc3ccc(C)cc3)ncc2Cl)cc1	x	5.5%	i	u	x	-50.2%
Cc1cc(C)n2nc(C(=O)NCC3Cc4cccc(-c5ccc(S(C)(=O)=O)cc5)c4O3)cc2n1 (stereo not given)	x	x	i	x	x	x
Cc1cc(C(=O)CSc2nc3ccccc3[nH]2)c(C)n1CC1CCCO1 (stereo not given)	u	u	17.8µM*	u	0.9%	-1.9%
O=C(c1ccc([N+](=O)[O-])s1)N1CCN(c2cccc(Cl)c2)CC1	6.1%	-24.7%	u	11.2µM*	3.9%	-97.8%
COc1ccc(C(=O)N/N=C/c2ccccc2OC(=O)c2ccccc2)cc1	4.11µM*	-32.6%	u	u	4.61µM*	-67.1%
Cn1cccc1/C=C1\SC(=Nc2cccc(O)c2)NC1=O	14.6µM*	x	15.8µM*	u	u	-12.1%
CC(=O)Nc1cccc(C(=O)/C=C/c2ccc(C)cc2)c1	u	-4.7%	u	u	-5.2%	12.6µM*
CN1CCC=C(C(=O)N2c3ccccc3Sc3ccc(Cl)cc32)C1	16.4µM*	u	u	u	u	-21.6%
COc1cc(NC(=O)c2ccccn2)cc(OC)c1OC	5.7%	x	i	4.9%	13.8%	6.0%
COC(=O)c1ccc(Nc2cc(C)nc3ccc(C)cc23)cc1	23.1µM*	-33.1%	u	u	20.6µM*	-80.1%
SMILES	HT1080 IDH1KD tx	ATXN2 expr inh	S2 tox	TGFb SMAD3 inh	HT1080NT lethal	HepG2 viability
COc1cccc(C(=O)Nc2cc(-c3ccccc3)nn2-c2ccccc2)c1	x	11.4%	u	5.0%	x	-4.5%
CCCc1nc2cccnc2n1C1CCN(C(=O)Cn2nccc2C)CC1	x	x	i	x	x	x
CCCOc1ccc(CC2C(=O)Nc3ccc(Br)cc32)cc1 (stereo not given)	x	-23.7%	u	11.2µM*	x	-95.1%
CC(=O)C1=C(C)OC(N)=C(C#N)C1c1cc([N+](=O)[O-])ccc1Cl (stereo not given)	u	-24.0%	i	u	16.4µM*	6.31µM*
CC(C)C[C@@H](COCc1cccc(Cl)c1)N1CCN(C(=O)c2cccc(C(F)(F)F)c2)CCC1=O	u	-38.9%	u	x	u	x
Cc1ccc(CN2C(=O)c3ccccc3C2c2nnnn2-c2ccc3c(c2)OCCO3)cc1 (stereo not given)	u	-18.6%	u	x	-15.7%	x
CCc1ccc2[nH]c(=O)c(CN(CCN(CC)CC)C(=O)Nc3ccccc3OC)cc2c1	u	-27.4%	u	9.5%	16.4µM*	-23.9%
COc1ccc2ccc3c(c2c1)N=CC1(O3)N(C)c2ccccc2C1(C)C (stereo not given)	6.31µM*	-9.1%	i	7.94µM*	7.94µM*	-48.2%
S=C(NCC1CCCO1)N1CCN(c2nc(-c3ccc(Cl)cc3)cs2)CC1 (stereo not given)	u	u	u	u	u	-21.1%
COC(=O)CSC1=C(C#N)C(c2cccc(F)c2)CC(=O)N1 (stereo not given)	u	-20.3%	i	u	14.6µM*	-4.7%
O=S1(=O)NCC23CCC(CC21)O3 (stereo not given)	x	x	x	0.7%	x	1.3%
Cn1c(N2CCOCC2)c(/C=N/OC(=O)c2ccc(F)cc2)c2ccccc21	3.16µM*	u	u	-9.4%	2.82µM*	-14.0%
COc1ccccc1Nc1nn2c(=O)c3ccc(C(=O)NCCC4=CCCCC4)cc3nc2s1	x	3.16µM*	x	5.01µM*	x	5.01µM*
O=C(O)C1CCC1	x	3.4%	i	x	x	x
COc1cc(/C=C/c2nc(N)nc(-c3ccccc3O)n2)cc(OC)c1OC	-28.2%	-5.5%	i	0.0%	-29.4%	-27.9%
CCc1cccc(C)c1Nc1c(-c2ccc(N(C)C)cc2)nc2cnccn12	x	u	u	15.8µM*	x	15.8µM*
